Screens (PubChem BioAssay)
An excerpt weighted towards active compounds, which were near 9% of everything screened.
BAZ2B inh – qHTS Assay for Inhibitors of BAZ2B; Bromodomain adjacent to zinc finger domain protein 2B (Homo sapiens), Q9UIF8; AlphaScreen BAZ2B-H3K14Ac peptide displacement; Potency, µM (series often up to 114 µM), for the others: at the highest dose activity change, negative = inhibition, actives largely listed as inhibitors; 4.4% of 360,000 active; also: % is scaled to controls: 0 for no effect and ±100 for the full control effect; nearly all actives have a fitted effect of over 60% in size
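AlphaScreen luminescence quantifies BAZ2B engagement of H3K14Ac peptide; the protein and biotinylated peptide are both at 50 nM final, buffer PBS pH 7.4 with 0.01% Tween-20, all steps at room temperature.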
HP1b chromo inh – HTS for Inhibitors of HP1-beta Chromodomain Interactions with Methylated Histone Tails. AID 540317, 2011. Potency, µM (doses to about 114 µM), inactives show top-dose activity change, negative = inhibition, actives largely listed as inhibitors. AlphaScreen HP1-beta / biotin-H3K9me3 peptide binding. Chromobox protein homolog 1 (Homo sapiens), P83916. 0.56% of 390,000 active; also: nearly all actives have a fitted effect of over 70% in size
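HP1-beta protein (50 nM final) preincubated 30 min at room temperature with biotinylated H3(1-18)K9me3 peptide (50 nM) in PBS pH 7.4, 0.01% Tween-20, then compound added for 30 min. AlphaScreen streptavidin donor/nickel chelate acceptor beads (10 ug/mL final), 30 min dark, luminescence read.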
G9a inh – qHTS Assay for Inhibitors of Histone Lysine Methyltransferase G9a. Histone-lysine N-methyltransferase EHMT2 (Homo sapiens), Q96KQ7. G9a H3K9 monomethylation, AlphaScreen, 2 h. Potency, µM (top dose mostly 102 µM), for inactives: top-dose activity, negative = inhibition, actives largely listed as inhibitors. 8.8% of 350,000 active; also: % is scaled to controls: 0 for no effect and ±100 for the full control effect; nearly all actives have a fitted effect of over 75% in size
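AlphaScreen read-out: biotin-H3K9 peptide (500 nM) methylation by 20 nM enzyme with 20 uM SAM, 2 h at room temperature after 15 min compound preincubation; anti-monomethyl H3K9 antibody plus donor/acceptor beads, 10 min dark.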
PLK1 PBD inh – qHTS for Inhibitors of PLK1-PDB (polo-like kinase 1 - polo-box domain): Primary Screen. Potency, µM, for inactives: max response, negative = inhibition, most hits filed as inhibitors. Plk1 PBD binding of FITC phosphopeptide, fluorescence polarization. Serine/threonine-protein kinase PLK1 (Homo sapiens), P53350. 2.8% of 360,000 active; also: series mostly up to about 57 µM; % is scaled to controls: 0 for no effect and ±100 for the full control effect; nearly all actives have a fitted effect of over 65% in size
Target sequence (P53350 whole entry, looked up, the tested form may be a part): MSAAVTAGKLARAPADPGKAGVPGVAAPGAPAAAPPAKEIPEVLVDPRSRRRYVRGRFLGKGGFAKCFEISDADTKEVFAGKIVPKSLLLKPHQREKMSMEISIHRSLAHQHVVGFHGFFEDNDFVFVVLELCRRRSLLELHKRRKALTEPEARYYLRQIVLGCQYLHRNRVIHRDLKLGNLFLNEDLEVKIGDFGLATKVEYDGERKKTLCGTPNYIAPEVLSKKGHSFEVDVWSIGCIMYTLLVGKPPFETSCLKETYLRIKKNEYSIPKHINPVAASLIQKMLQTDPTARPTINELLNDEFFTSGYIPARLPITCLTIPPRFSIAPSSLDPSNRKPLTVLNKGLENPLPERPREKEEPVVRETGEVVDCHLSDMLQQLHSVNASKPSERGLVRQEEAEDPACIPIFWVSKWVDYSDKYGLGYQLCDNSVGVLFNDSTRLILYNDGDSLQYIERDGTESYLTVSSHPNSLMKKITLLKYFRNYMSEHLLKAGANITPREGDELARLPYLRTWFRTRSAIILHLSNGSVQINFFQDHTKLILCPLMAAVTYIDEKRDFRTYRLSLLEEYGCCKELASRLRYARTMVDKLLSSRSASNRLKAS
12-LOX inh – Primary qHTS assay for inhibitors of human arachidonate 12S-lipoxygenase (ALOX12): Round 2. purified 12hLO, xylenol orange hydroperoxide absorbance. Polyunsaturated fatty acid lipoxygenase ALOX12 (Homo sapiens), P18054. Potency, µM (top dose mostly 108 µM), for inactives: top-dose activity change, negative = inhibition, hits mostly inhibitors. 1.1% of 580,000 active; also: % is scaled to controls: 0 for no effect and ±100 for the full control effect
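Purified human 12hLO at 150 nM in 25 mM Hepes, 0.01% Triton X-100, pH 7.0, preincubated 15 min at room temperature with compound. Reaction started with 40 uM arachidonic acid, 30 min at room temperature. Hydroperoxide measured by Fe-xylenol orange, 573/405 nm absorbance ratio.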
JMJD2A Tudor inh – qHTS Assay for Inhibitors of JMJD2A-Tudor Domain; AlphaScreen JMJD2A-Tudor / H3K4me3 peptide binding; Potency, µM (doses to about 114 µM), for inactives: at the highest dose activity change, negative = inhibition, actives largely listed as inhibitors; 4.4% of 390,000 active; also: % is scaled to controls: 0 for no effect and ±100 for the full control effect; nearly all actives have a fitted effect of over 50% in size
* hit, by the source's call; ? = inconclusive; nt = not tested or not shown; [ ] = dose if it differs, or a comment. Calls follow the shape of the dose curve; as a rule, active = well fitted curve in the direction sought with a large enough effect; inconclusive = small, poorly fitted or top-dose-only effect, or another doubt; inactive = no such curve, though single readings can be large; an effect the other way counts as inactive or inconclusive. Potency is read from the fitted curve at half-maximal effect.

SMILES	BAZ2B inh	HP1b chromo inh	G9a inh	PLK1 PBD inh	12-LOX inh	JMJD2A Tudor inh
O=C(NC(=O)c1ccc(F)cc1F)Nc1ccc(Cl)cc1	-10.2%	43.0%	44.7µM*	-10.9%	5.1%	-12.7%
CN(C)C(=O)c1cnc(Cc2c[nH]c3ccccc23)c(I)c1	nt	nt	nt	nt	14.1µM*	nt
O=C1N=c2ccccc2=C1c1c(O)[nH]c2c(C(F)(F)F)cccc12	-6.2%	-23.4%	-16.5%	26.7µM*	?	?
Cc1c(NC(=O)C2CC=CCC2C(=O)O)c(=O)n(-c2ccccc2)n1C (centres undefined)	79.4µM*	11.5%	-46.5%[12.7 µM]	-17.6%	114.6%	-19.5%
Cc1c(CCOC(=O)c2ccccc2)sc[n+]1Cc1ccccc1	3.0%	53.6%	-14.5%[59 µM]	-1.7%	-24.8%	-4.8%
COc1ccc(C(=S)N2CCCC2)cc1OC	10.0%	33.0%	22.7%[59 µM]	-2.6%	0.0%	-11.8%
Cc1nn(-c2ccccn2)c2nc(-c3cccs3)cc(C(=O)NCc3ccco3)c12	-10.9%	22.4%	44.7µM*	-20.0%	8.2%	?
Cc1ccccc1-n1c(O)cc(=O)[nH]c1=S	-21.3%	28.9%	44.7µM*	-6.7%	-28.2%	0.7%
COc1ccc(OC)c(CCNC(=O)CSc2ccsc2[N+](=O)[O-])c1	?	-5.5%	31.6µM*	-22.3%	-14.4%	44.7µM*
COc1ccc(S(=O)(=O)c2c(O)c3ccc(C(=O)Nc4ccccc4Cl)cc3[nH]c2=O)cc1	-1.6%	49.2%	18.2%[59 µM]	?	-7.2%	?
O=S(=O)(c1ccc(Cl)cc1)c1ccccn1	8.7%	16.8%	14.9%	-5.9%	-8.7%	-10.7%
O=C(CSc1nc2ccccc2c(=O)[nH]1)NCc1ccc(Cl)cc1	11.3%	24.4%	-2.0%	-7.8%	-56.8%	-15.3%
Cc1ccc(C2=CC(C)(c3ccc(C)cc3)Nc3nc(C(F)(F)F)nn32)cc1 (centres undefined)	-36.9%	-14.2%	-22.4%[59 µM]	0.1%	-21.4%	-30.3%
O=C(NC1CCCCC1)N1CCN(S(=O)(=O)c2ccc(F)cc2)CC1	3.0%	8.1%	2.6%	5.9%	-8.4%	-8.9%
COCCn1nnnc1C(c1ccccc1OC)N1CCN(C(=O)c2ccco2)CC1 (centres undefined)	-25.7%	52.1%	50.1µM*	-5.7%	?	?
CCNC(=O)N1CC(Oc2cccc(-c3nc(C)no3)c2)C1	nt	nt	nt	nt	23.1%	nt
CCN1CCCc2cc(CN(CCN3CCOCC3)C(=S)Nc3ccc(OC)cc3)ccc21	-29.0%	24.5%	1.5%[59 µM]	-6.5%	0.7%	-19.7%
O=C(NC1CCCc2c1[nH]c1ccccc21)c1cccs1 (centres undefined)	nt	nt	nt	nt	44.7µM*	nt
CCOC(=O)c1ccc(NC(=O)Cn2c(N3CCC(C)CC3)nc(C)cc2=O)cc1	nt	nt	nt	nt	-13.5%	nt
COc1ccc(-c2nc(SC(CC(=O)NCc3ccccc3)c3ccc(OC)c(OC)c3)n[nH]2)cc1 (centres undefined)	-19.6%	15.1%	44.7µM*	-10.2%	-10.5%	-18.6%
CCOc1ccccc1C(=O)NCC(=O)NNC(=O)CN(C)S(=O)(=O)c1ccc(Cl)cc1	4.4%	38.0%	-36.4%[12.7 µM]	-7.1%	0.7%	-5.5%
CC(C)CNc1cc(N2CCCC2)ccc1[N+](=O)[O-]	?	-27.9%	11.2µM*	-5.5%	-3.5%[57.4 µM]	?
